Laboratory results as given in PubChem BioAssay (NCI).
Compounds without any hit were thinned out: in the full panel of roughly 83,000, 20% have a hit.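 A percent growth of 40 corresponds to 60% growth inhibition; 0 means no net growth; -100 means all cells died. Active threshold: below 10.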 Calls of active or inactive are those of the source.

Experiments:
Experiment in all cases: NCI-60 one-dose screen, 48 h (100 = growth as untreated, 0 = no growth, -100 = all killed)
Details in all cases: 10 µM unless noted
[1] = tested on: SR leukemia
[2] = tested on: RPMI-8226 leukemia
[3] = tested on: OVCAR-8 ovarian
[4] = tested on: OVCAR-5 ovarian
[5] = tested on: OVCAR-4 ovarian
[6] = tested on: SK-OV-3 ovarian
[7] = tested on: IGROV1 ovarian
[8] = tested on: OVCAR-3 ovarian
[9] = tested on: NCI/ADR-RES ovarian
[10] = tested on: HS 578T breast

Measured: growth

S=C(S)OCN1CCOCC1
inactive: [1] 65.2% | [2] 100% | [3] 88% | [4] 97.6% | [5] 56.5% | [6] 98.9% | [7] 56.5% | [8] 118% | [9] 96.2%

N#CC(I)CS(=O)(=O)c1ccccc1 (centres undefined)
inactive: [1] 109% | [2] 101% | [3] 91.5% | [4] 106% | [5] 95.4% | [6] 102% | [7] 69.3% | [8] 76.4% | [10] 114% | [9] 97.4%

CCCOC(=O)c1nc(N(CC2CCCCC2)C(=O)NC)sc1/N=C/c1ccccc1
inactive: [3] 29% | [4] 40% | [5] 35.1% | [6] 24.7% | [7] 19.4%
active: [1] -17.2% | [2] -48.2% | [8] 4.38% | [9] -14%

O=C1C(=O)c2cc([N+](=O)[O-])ccc2-c2ccccc21
inactive: [6] 55.7%
active: [1] -7.48% | [2] -42.1% | [3] -58.6% | [4] -79.2% | [5] -97.6% | [7] -72.5% | [8] -94% | [9] -74.2%

Cc1onc(-c2ccccc2)c1C(=O)N/N=C/c1cc(Cl)cc(Cl)c1O
inactive: [1] 18.5% | [2] 39.6% | [3] 31.1% | [4] 58.1% | [5] 32.1% | [6] 47.6% | [7] 23.2% | [8] 25.2% | [10] 80% | [9] 17.1%

CN=C(N)N/N=C(\C)c1ccc2c(c1)Cc1ccccc1-2
inactive: [7] 20.5%
active: [1] -62.4% | [2] -20.7% | [3] -66.9% | [4] -69.1% | [6] -74.8% | [8] -88.1% | [10] -19.1% | [9] -29.7%

CC1CC(C)(C)OB(OC(C)CC(C)(C)OB2OC(C)CC(C)(C)O2)O1 (centres undefined)
inactive: [1] 96.9% | [2] 100% | [3] 102% | [4] 103% | [5] 111% | [7] 107% | [8] 76.6% | [10] 121% | [9] 101%

N=C1C=C(N)C(=O)c2ccccc21
active: [1] 1.77% | [2] 5.15% | [3] -20.1% | [4] -85.8% | [5] -99.6% | [6] -87% | [7] -37.6% | [8] -87.6% | [9] -76.4%

COc1cc(-c2ccc(-[n+]3nc(-c4ccc([N+](=O)[O-])cc4)nn3-c3ccc([N+](=O)[O-])cc3)c(OC)c2)ccc1-[n+]1nc(-c2ccc([N+](=O)[O-])cc2)nn1-c1ccc([N+](=O)[O-])cc1
inactive: [1] 40.2% | [2] 27.6% | [3] 30.5% | [4] 59.7% | [5] 53.9% | [6] 47.1% | [7] 24.5% | [8] 32% | [9] 73.4%

CC(C)N=C(N)/N=C(\N)Nc1ccc2ccc3ccccc3c2c1
inactive: [9] 41.5%
active: [1] -47.3% | [2] -26.9% | [3] -60.2% | [4] -88.5% | [5] -56.9% | [6] -63.3% | [7] -56.7% | [8] -83%

CC12CCC(O)CC1=CCC1C2CCC2(C)C3=NN=CC3CC12 (centres undefined)
inactive: [1] 60.1% | [2] 96.5% | [3] 107% | [4] 106% | [5] 107% | [6] 115% | [8] 116% | [10] 95.6% | [9] 98.6%

O=C(c1ccccc1)C(O)C(Br)(CBr)c1ccccc1 (centres undefined)
inactive: [1] 59.3% | [2] 73.6% | [3] 93.2% | [4] 99.6% | [5] 90.8% | [6] 114% | [7] 90.9% | [8] 89.7% | [9] 91.6%

N#CC(=C1SCS1)[N+](=O)[O-]
inactive: [2] 32% | [3] 18.9% | [4] 47% | [5] 42.6% | [6] 55% | [7] 24.5% | [9] 20.2%
active: [1] 7.48% | [8] 8.46%

CC1(C)N=c2cc3c(cc2N1c1ccc(Cl)cc1)=Nc1ccccc1N3c1ccc(Cl)cc1
inactive: [3] 21% | [4] 25.5% | [5] 39.1% | [6] 59.4% | [8] 35.9% | [9] 20.4%
active: [1] -41.9% | [2] -27.5%

CN(C)c1ccc(/C=C/c2ccnc3ccccc23)cc1
inactive: [1] 21% | [2] 11.7% | [3] 20.2% | [4] 84.4% | [5] 69.6% | [8] 45.1% | [10] 53.5% | [9] 29.3%

Cc1ccc(N2C(=O)C=CC2=O)cc1
inactive: [1] 66% | [2] 98.8% | [3] 110% | [4] 110% | [5] 107% | [6] 121% | [8] 118% | [9] 104%

Cc1cc(N/N=C/c2ccccn2)nc2ccccc12
active: [3] 6.78% | [7] 2.45% | [9] 7.9%
inactive: [1] 11.5% | [2] 13.7% | [4] 37.9% | [5] 16.4% | [6] 31.6% | [8] 28.6% | [10] 74.8%

CC(=O)c1c(O)c(C)c(O)c2c1OC1=CC(=O)C(C(C)=O)C(=O)C12C (centres undefined)
inactive: [1] 58% | [2] 41.6% | [3] 92.7% | [4] 88.3% | [6] 98.8% | [7] 69.9% | [9] 63.4%

CC1=CC(=O)C=CC1(C)C(Cl)(Cl)Cl (centres undefined)
inactive: [1] 94.2% | [2] 104% | [3] 90.3% | [4] 101% | [5] 114% | [6] 94.3% | [7] 100% | [8] 116% | [10] 93.1% | [9] 102%

O=[N+]([O-])C=C(c1ccccc1)c1ccccc1
inactive: [1] 22.8% | [2] 64.5% | [3] 92.5% | [4] 83.2% | [5] 79.5% | [6] 78% | [7] 86.5% | [8] 90.1% | [9] 75.5%

CC(C)(C)c1ccc(O)c(-c2ccccc2)c1
inactive: [1] 57.7% | [2] 97.1% | [3] 107% | [4] 111% | [5] 127% | [6] 114% | [7] 108% | [8] 111% | [9] 106%

Nc1ccc(Oc2ccccc2)c(Cl)c1
inactive: [1] 92.1% | [2] 101% | [3] 95% | [4] 83.9% | [6] 91.6% | [7] 112% | [8] 113% | [10] 91.7% | [9] 114%

Nc1ccc(-c2ccc(N)c(S(=O)(=O)O)c2)cc1S(=O)(=O)O
inactive: [1] 153% | [2] 110% | [3] 116% | [4] 116% | [5] 108% | [6] 103% | [7] 120% | [8] 108% | [10] 113% | [9] 114%

NNc1cccc([N+](=O)[O-])c1
inactive: [1] 35% | [2] 90.9% | [3] 78% | [4] 94.8% | [5] 107% | [7] 83% | [8] 100% | [10] 106% | [9] 76.3%

Fc1ccc(NCCS)cc1
inactive: [1] 88.9% | [2] 91% | [3] 103% | [4] 104% | [5] 102% | [7] 104% | [8] 107% | [10] 115% | [9] 109%

Nc1cc(-c2ccccc2)ccc1O
active: [2] -11.7%
inactive: [1] 28.7% | [3] 62.7% | [4] 104% | [5] 91.4% | [6] 113% | [7] 115% | [9] 88.4%

CN1CCC(c2ccccc2)(c2ccccc2)C(=O)C1
inactive: [1] 78.2% | [2] 41.7% | [3] 95.9% | [4] 86.8% | [5] 57% | [6] 103% | [7] 89.8% | [8] 68.7% | [9] 73.9%

O=C(CBr)c1ccc(OC(=O)c2ccccc2)cc1
inactive: [1] 88.6% | [2] 89.9% | [3] 104% | [4] 102% | [5] 99% | [6] 100% | [7] 116% | [8] 105% | [10] 108% | [9] 101%

Oc1ccc(Br)cc1Sc1cc(Br)ccc1O
inactive: [1] 41.4% | [3] 51.4% | [4] 105% | [5] 37.3% | [6] 98.3% | [7] 81.5% | [8] 28.9% | [9] 31.4%
active: [2] 4.14%

CC(=O)Nc1ccc(C(=O)CCl)cc1
inactive: [2] 25.2% | [3] 92.1% | [4] 94.5% | [5] 60.6% | [7] 93.2% | [10] 19% | [9] 84.5%
active: [1] -17.9% | [8] -21.6%

C/C(=N/NC(N)=S)c1ccc(C)cc1
inactive: [1] 94.6% | [2] 71.4% | [3] 76.7% | [4] 111% | [5] 88% | [6] 98.8% | [7] 105% | [8] 62.8% | [10] 102% | [9] 76%

N#CCc1cccc2ccccc12
inactive: [1] 100% | [2] 103% | [3] 105% | [4] 110% | [6] 113% | [7] 106% | [8] 120% | [10] 122% | [9] 115%
